Screening results as filed in PubChem.
NADH enzymes: inhibitors of PK/LDH coupling enzymes, profiling panel, artefact control, biochemical, MLSMR library | 0.02% of 65,000 active | coupled PK/LDH NADH assays, four targets | IC50, µM (titrated, usually from 10 µM);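 active means single-dose screening hits from any of four coupled enzyme assays that gave an IC50 when retested across doses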;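 further: the DPM-DC format reads NADH fluorescence rather than 340 nm absorbance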
MK inhibit: S. pneumoniae MK inhibitors, primary screen, biochemical, PK/LDH-coupled NADH absorbance. mevalonate kinase [Streptococcus pneumoniae D39]. inhibition, % at 10 µM. 0.48% of 65,000 active. purified MK, PK/LDH-coupled NADH absorbance 340 nm;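 active means ranked among the strongest by inhibition in the single 10 µM screen, a fixed top-ranked set picked for dose follow-up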
Spn PMK inh: S. pneumoniae PMK inhibitors, primary screen, biochemical, mevalonate pathway, pilot trial included; phosphomevalonate kinase (Streptococcus pneumoniae D39); 0.49% of 65,000 active; purified PMK, PK/LDH-coupled NADH absorbance 340 nm; inhibition, % at 10 µM; AID 539, 2006;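 active means top-ranked compounds by inhibition in the single 10 µM screen, taking a fixed number of the strongest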
Spn DPM-DC inh: S. pneumoniae DPM-DC inhibitors, primary screen, biochemical, PK/LDH-coupled NADH fluorescence. 0.49% of 65,000 active. calls only at 10 µM. purified DPM-DC. diphosphomevalonate decarboxylase (Streptococcus pneumoniae D39);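 active means the 320 compounds with the highest percent inhibition in the single-dose primary screen, excluding strongly autofluorescent ones, cut at about 32% in these data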;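 further: kinetic rate of NADH fluorescence loss reporting ADP formed by the decarboxylase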
A340 absorber: compound light absorbance at 340 nm, profiling panel, artefact control, biochemical, MLSMR library, data from PS, PMK, MK assays. compound absorbance at 340 nm, fold over control. fold change at 10 µM. 65,000 tested, under 10 active;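 active means at 10 µM dose, initial 340 nm absorbance at least 2 fold that of control wells; inactive means change under 2 fold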;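 further: initial absorbance extrapolated from kinetic A340 decline of NADH oxidation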
Fluor 339 460: intrinsic fluorescence of library compounds, ex339/em460 – biochemical, MLSMR library, data from DPM-DC assay, artefact control, profiling panel; fluorescence fold increase at 10 µM; compound autofluorescence, ex339/em460 nm, NADH buffer; hits give high values; 1 = no-compound wells, NADH background; 5.5% of 65,000 active;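 active means at 10 µM, mean starting fluorescence two-fold or more over control wells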;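 further: signal is the first read of a kinetic run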
Numbers stand for hits; n = inactive; x = no result shown. Most compounds without a hit are left out; they make up all but 6.3% or so of the library.

SMILES	NADH enzymes	MK inhibit	Spn PMK inh	Spn DPM-DC inh	A340 absorber	Fluor 339 460
COc1ccccc1-c1coc2c(CN3CCN(C)CC3)c(O)ccc2c1=O	n	n	n	x	n	2.2
COc1ccccc1-c1nc(C#N)c(N2CCN(Cc3ccccc3)CC2)o1	n	n	n	n	n	3.1
CCOC(=O)c1cc2c(=O)n3ccccc3nc2n(CCCOC)c1=NC(=O)c1cccnc1	n	n	n	n	n	n
NC(=O)c1ccccc1NC(=O)CS(=O)(=O)Cc1ccccc1	n	n	n	n	n	n
COc1cc(-c2c(C#N)c(N)nc3c2c(C)nn3-c2ccc(C)c(C)c2)cc(OC)c1OC	n	n	n	x	n	3.8
COCCn1c(SCc2nc3ccccc3s2)nc2ccccc21	n	n	n	n	n	n
CC(C)CNS(=O)(=O)c1ccc(S(=O)(=O)N2CCN(CCC#N)CC2)cc1	n	n	n	n	n	n
COc1ccccc1-c1c(C)nn2c(NCCN3CCCC3)cc(C)nc12	n	n	n	n	n	n
CCc1nn(C(C)C(=O)N2CCc3ccccc3C2)c(=O)c2cc3occc3n12 (configuration not stated)	n	n	n	n	n	n
COC(=O)c1ccccc1NC(=O)CN1C(=O)C2CCCN2c2ncc(Cl)cc21 (configuration not stated)	n	n	n	n	n	2.07
Cc1ccc(C(c2nnnn2CC2CCCO2)N2CCN(C(=O)c3ccco3)CC2)cc1 (configuration not stated)	n	n	32	n	n	n
O=C1NC2=C(C(=O)c3ccccc32)C(c2ccccc2)N1 (configuration not stated)	n	n	n	n	n	n
CCCCC(CC)Cn1c(N)c(C#N)c2nc3ccccc3nc21 (configuration not stated)	n	n	n	x	n	5
COCc1nc(-c2ccc(-c3ccc(C)cc3)nc2OC)no1	n	n	n	n	n	n
COc1ccc(OC)c2c1CC(C)(C)NC2=O	n	n	n	x	n	2.1
COc1ccc(OC)c(C2C3CN(C(C)C)CC=C3C(C#N)=C(N)C2(C#N)C#N)c1 (configuration not stated)	n	n	n	n	n	n
COc1ccc(-c2nc3c(c(=O)n(C)c(=O)n3C)n2CC2CC(c3ccccc3)=NO2)cc1OC (configuration not stated)	n	n	n	n	n	n
Cc1ccc(-n2ncc3c(N4CCC5(CC4)OCCO5)ncnc32)c(C)c1	n	n	n	n	n	n
O=C(CSc1n[nH]c(-c2ccc(S(=O)(=O)NC3CCCCC3)cc2)n1)N1CCCC1	n	n	n	n	n	2.97
CCOc1ccc(OCC)c(NC(=O)c2ccc(CNc3c(N4CCOCC4)c(=O)c3=O)cc2)c1	n	n	n	n	n	n
COC(=O)c1[nH]c2ccc(F)cc2c1NC(=O)CCN1CCN(Cc2ccc3c(c2)OCO3)CC1	n	n	n	n	n	2
CCN(CC)CCCNC(=O)c1ccccc1C	n	n	n	n	n	n
O=C(c1ccco1)N1CCN(C2CCCC2)CC1	n	50	n	n	n	n
Cc1nn(Cc2ccc(C(=O)Nc3nccs3)cc2)c(C)c1Cl	n	n	n	n	n	n
CCO/C=C1\C(=O)N(c2ccccc2)C(=O)c2ccccc21	n	n	n	x	n	2.2
COc1ccc(CNC(=O)c2cnc3scc(C)n3c2=O)cc1	n	n	n	x	n	2.1
CC(=O)c1cc(C)ccc1OC(=O)c1ccco1	n	n	n	n	n	n
CNc1oc(-c2ccccc2Cl)nc1C#N	n	n	n	n	n	n
COc1cc2c(C(=O)NCc3ccccn3)cn(C)c(=O)c2cc1OC	n	n	n	n	n	n
Cn1c(=O)c2c3c(sc2n2c(SCc4ccc5c(c4)OCO5)nnc12)COC(C)(C)C3	n	n	n	n	n	n
